# Measured values taken from PMC9838217, “Structure of SALL4 zinc finger domain reveals link between AT-rich DNA binding and Okihiro syndrome”.
# Changes are numbered by the printed parent chain.
# Target: T1, SALL4 ZFC4 WT (HT-SELEX) (Mus musculus, UniProt Q8BX22 870-940)
# T1 sequence: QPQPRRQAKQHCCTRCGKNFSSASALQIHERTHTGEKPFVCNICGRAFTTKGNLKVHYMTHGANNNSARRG
# Assay: HT-SELEX; high values mean tight binding
# Conditions: protein: recombinant; vector His6-GST; dsDNA, one strand shown
# Outline: (§1)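 Purified recombinant mouse SALL4 zinc finger cluster 4 (residues 870–940, 1 µg) was incubated with library DNA (1.5 µg first cycle, 200 ng later) in 100 µl of 10 mM Tris–HCl pH 7.5, 50 mM NaCl, poly(dI-dC) and DTT for 10 min at room temperature, with Ni2+ bead capture and reselection for up to 6 cycles in triplicate. MiSeq reads were scanned for 6-mers. Binding signal is each canonical k-mer's read fraction as fold change relative to the initial random library.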
row,Sequence,binding signal [fold-change vs cycle 0]
1,ACTTCA,1.4 ± 0.0494
2,AAATCG,0.874 ± 0.0288
3,AAGGGT,0.858 ± 0.0423
4,AGTGGG,0.455 ± 0.0261
5,AACTAG,1.31 ± 0.0615
6,AAGATG,1.395 ± 0.00326
7,AATCTG,1.22 ± 0.0563
8,ATGTAG,1.34 ± 0.0549
9,AACTGA,1.35 ± 0.0349
10,CATGAA,1.36 ± 0.0383
11,AGGTAA,1.45 ± 0.0617
12,AAACGA,1.06 ± 0.0291
13,AGATGA,1.49 ± 0.0331
14,GTCTAA,1.16 ± 0.029
15,ACAGTC,0.718 ± 0.0285
16,GAAAAC,1.08 ± 0.0562
17,AATACC,1.3 ± 0.0373
18,GTACAC,0.768 ± 0.0559
19,GAGGAA,0.874 ± 0.0788
20,ATCCAG,0.851 ± 0.0326

row,Sequence,binding signal [fold-change vs cycle 0]
1,ATCAAT,2.28 ± 0.171
2,AATCCT,1.47 ± 0.0694
3,GGGAAA,0.693 ± 0.0334
4,ATTATG,2.78 ± 0.17
5,AGTCAG,0.822 ± 0.0342
6,AAGGAT,1.54 ± 0.0522
7,ACTAGG,0.871 ± 0.0329
8,AAGGTA,1.42 ± 0.048
9,CTCTTC,1.02 ± 0.0449
10,AAGCCA,0.541 ± 0.0136
11,CCTATA,1.35 ± 0.0444
12,AGGACC,0.441 ± 0.038
13,AGACTA,1.31 ± 0.0607
14,GATCAA,1.21 ± 0.0612
15,AGCATA,1.26 ± 0.0848
16,AAGCGT,0.524 ± 0.0507
17,GACATA,1.19 ± 0.0463
18,ACATGT,1.28 ± 0.0279
19,AATCAG,1.32 ± 0.0871
20,AGCACC,0.328 ± 0.0258

# Target: T2, SALL4 ZFC4 R900W (HT-SELEX) (Mus musculus, UniProt Q8BX22 870-940, R900W)
# T2 sequence: T1 sequence with R31W
# Assay: HT-SELEX; high values mean tight binding
# Conditions: protein: recombinant; vector His6-GST; dsDNA, one strand shown
# Outline: as §1
row,Sequence,binding signal [fold-change vs cycle 0]
1,ACTTCA,1.53 ± 0.0862
2,AAATCG,0.918 ± 0.0124
3,AAGGGT,1.01 ± 0.023
4,AGTGGG,0.528 ± 0.0236
5,AACTAG,1.4 ± 0.0768
6,AAGATG,1.5 ± 0.0687
7,AATCTG,1.28 ± 0.0883
8,ATGTAG,1.41 ± 0.0727
9,AACTGA,1.44 ± 0.0702
10,CATGAA,1.4 ± 0.0692
11,AGGTAA,1.58 ± 0.118
12,AGATGA,1.6 ± 0.074
13,GTCTAA,1.28 ± 0.0593
14,ACAGTC,0.8733 ± 0.00718
15,GAAAAC,1.19 ± 0.062
16,AATACC,1.33 ± 0.0245
17,GTACAC,0.868 ± 0.0144
18,GAGGAA,1.03 ± 0.0537
19,ATCCAG,0.955 ± 0.027
20,ATCAAT,2.07 ± 0.0713

row,Sequence,binding signal [fold-change vs cycle 0]
1,AATCCT,1.58 ± 0.0929
2,GGGAAA,0.767 ± 0.0294
3,ATTATG,1.94 ± 0.0249
4,AGTCAG,0.958 ± 0.0579
5,AAGGAT,1.72 ± 0.118
6,ACTAGG,1.01 ± 0.0248
7,AAGGTA,1.59 ± 0.0717
8,CTCTTC,1.24 ± 0.0397
9,AAGCCA,0.628 ± 0.0233
10,CCTATA,1.4 ± 0.0411
11,AGGACC,0.54 ± 0.0359
12,AGACTA,1.47 ± 0.0959
13,GATCAA,1.36 ± 0.014
14,AGCATA,1.27 ± 0.0243
15,AAGCGT,0.607 ± 0.0218
16,GACATA,1.28 ± 0.0199
17,ACATGT,1.4 ± 0.0207
18,AATCAG,1.38 ± 0.0901
19,AGCACC,0.375 ± 0.0109

# Target: T3, SALL4 ZFC4 G921D (HT-SELEX) (Mus musculus, UniProt Q8BX22 870-940, G921D)
# T3 sequence: T1 sequence with G52D
# Assay: HT-SELEX; high values mean tight binding
# Conditions: protein: recombinant; vector His6-GST; dsDNA, one strand shown
# Outline: as §1
row,Sequence,binding signal [fold-change vs cycle 0]
1,AAATCG,1.02 ± 0.0396
2,AGTGGG,0.608 ± 0.0502
3,AATCTG,1.25 ± 0.0941
4,AGATGA,1.46 ± 0.104
5,GTCTAA,1.27 ± 0.0407
6,ACAGTC,0.889 ± 0.0202
7,GTACAC,0.9395 ± 0.00736
8,ATCCAG,0.988 ± 0.0337
9,ATCAAT,1.9 ± 0.133
10,GGGAAA,0.812 ± 0.0285
11,ATTATG,1.74 ± 0.121
12,AAGCCA,0.751 ± 0.0535
13,AGGACC,0.632 ± 0.0389
14,AGACTA,1.41 ± 0.0994
15,AAGCGT,0.726 ± 0.0141
16,GACATA,1.25 ± 0.0289
17,AGCACC,0.521 ± 0.0558
